Bioassay records deposited in PubChem by National Center for Advancing Translational Sciences (NCATS).
ELG1 DNA repair – qHTS screen for small molecules that inhibit ELG1-dependent DNA repair in human embryonic kidney (HEK293T) cells expressing luciferase-tagged ELG1; 330,000 tested, 2.3% active; AID 504467, 2011; Potency, µM (highest dose often 46.1 µM), usual class: inhibitors; HEK293T ELG1-luciferase reporter, luminescence, 16 h; DNA damage induced by 5-fluorouridine; note: nearly all actives have a fitted effect of over 55% in size
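5-Fluorouridine DNA damage + compound/DMSO, 2,000 cells/well, 16 h, 37 °C/5% CO2. ONE-Glo, 30 min RT, luminescence. Readout = decrease in reporter signal.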
Nrf2 activator – qHTS of Nrf2 Activators; AREc32 ARE-luciferase reporter (MCF7-derived line), luminescence, 24 h; Potency, µM (titrated, usually from 46.1 µM), usual class: activators; 410,000 tested, 0.31% active; AID 624171, 2012; note: nearly all actives have a fitted effect of over 65% in size
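Reporter line AREc32 (ARE-Fluc), seeded overnight in OPTI-MEM with 5% FBS; compound pin-transferred, 24 hr at 37 deg C, 5% CO2; luminescent read-out.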
BRCA1 expr up – qHTS Assay to Identify Small Molecule Activators of BRCA1 Expression; MCF7-BRCA1-FFLuc reporter, luminescence, 48 h; response scale: scaled: vehicle 0%, 10 µM genistein 100%; 380,000 tested, 1.1% active; Potency, µM (series often up to 46.1 µM), hits mostly activators; note: nearly all actives have a fitted effect of over 80% in size
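Quantitative HTS in MCF7 cells stably reporting BRCA1 expression via firefly luciferase. Compound treatment lasts 48 h at 37 °C in phenol-red free MEM. Activation is expressed relative to genistein at 10 microM and DMSO.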
IL2 activator – qHTS of IL-2 Activators | 360,000 tested, 0.065% active | AID 652025, 2013 | IL-2 activation reporter assay, cell-based qHTS; stimulated with anti-CD3/CD4/CD28 beads; in transgenic mouse T cells | activation, % (series mostly up to about 46 µM); in the data active = activation above about 50%; inconclusive = mostly about 30% to 49%
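Readout: EGFP and DsRed signals by fluorescent plate cytometry. Unstimulated transgenic mouse T cells received compound 60 min before antibody-bead stimulation, then incubated 18 h at 37 degrees C.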
Hits are given with their value; ! = repeats disagree. The list is not random: actives were taken first. Their share in the collection is about 3.1%. Unless noted, calls come from the whole dose curve; as a rule, active = well fitted curve in the direction sought with a large enough effect; inconclusive = small, poorly fitted or top-dose-only effect, or another doubt; inactive = no such curve, though single readings can be large; an effect the other way counts as inactive or inconclusive.

For Cc1c(C(=O)NCc2ccccc2C(F)(F)F)sc(=O)n1Cc1ccc(F)cc1 the results were Nrf2 activator inactive, BRCA1 expr up inactive and IL2 activator inactive.
For O=C(Nc1cccc(Cl)c1)Nc1nnc([C@@H]2C[C@H](O)[C@@H](CO)O2)s1 the results were Nrf2 activator inactive, BRCA1 expr up inconclusive and IL2 activator inactive.
COc1ccc(C(=O)COC(=O)C(CCCCN2C(=O)C3C4C=CC(C4)C3C2=O)N2C(=O)C3C4C=CC(C4)C3C2=O)cc1 (stereo unspecified) was read as ELG1 DNA repair 5.8µM, Nrf2 activator inactive, BRCA1 expr up inactive and IL2 activator inactive.
Screening Cc1ccc(NC2=CC(=O)C(=O)c3ccccc32)c(C)c1 returned ELG1 DNA repair 21µM, Nrf2 activator inactive, BRCA1 expr up inactive and IL2 activator inactive.
`O=C(CN1C(=O)CCC1=O)Nc1nc(-c2nc3ccccc3s2)cs1` gave ELG1 DNA repair inconclusive, Nrf2 activator inactive, BRCA1 expr up 5.01µM and IL2 activator inactive.
`COc1ccc2nc(NC(=O)CN(c3ccc(C)cc3)S(=O)(=O)c3c(C)nn(C)c3C)sc2c1` gave ELG1 DNA repair 23.1µM, Nrf2 activator inactive, BRCA1 expr up inactive and IL2 activator inactive.
`COc1ccc(CCNC(=O)c2cc(=O)c3ccc(C)cc3o2)cc1OC` gave ELG1 DNA repair 16µM, Nrf2 activator inactive, BRCA1 expr up inactive and IL2 activator inactive.
`COc1ccc(/C=C2/CCC(CN3CCOCC3)C2=O)cc1` (stereo unspecified) gave Nrf2 activator inconclusive, BRCA1 expr up inactive and IL2 activator inactive.
COc1ccc([N+](=O)[O-])cc1NC(=O)c1ccco1 was read as ELG1 DNA repair inactive, Nrf2 activator 3.2µM, BRCA1 expr up inactive and IL2 activator inactive.
Screening COc1ccc(-c2nc(-c3ccccc3)c(-c3cccs3)[nH]2)cc1OC returned ELG1 DNA repair 14.6µM, Nrf2 activator inactive, BRCA1 expr up inactive and IL2 activator inactive.
CN1C(=O)c2ccccc2Sc2ccc(NC(=O)N3CCN(c4ccccc4F)CC3)cc21 was read as Nrf2 activator inactive.
`COc1ccc(C(=O)Nc2sc(C)c(-c3ccccc3)c2C#N)cc1OC` gave ELG1 DNA repair 26µM, Nrf2 activator inactive, BRCA1 expr up inactive and IL2 activator inactive.
CCOC(=O)c1ccc(-c2ccc3c(c2)CCC3)nc1C was read as ELG1 DNA repair inconclusive, Nrf2 activator inactive, BRCA1 expr up 10µM and IL2 activator inactive.
For Cc1ccccc1-c1nc(-c2cccnc2)no1 the results were ELG1 DNA repair inconclusive, Nrf2 activator 12.6µM, BRCA1 expr up inactive and IL2 activator inactive.
`CCOC(=O)c1c(Nc2ccccc2OCCOC)n[nH]c1C` gave ELG1 DNA repair 21µM, Nrf2 activator inactive, BRCA1 expr up inactive and IL2 activator inactive.
CCOc1ccc(N(CC(=O)Nc2ccc(C)c(C)c2)S(C)(=O)=O)cc1 was read as ELG1 DNA repair inconclusive, Nrf2 activator inactive, BRCA1 expr up 2µM and IL2 activator inactive.
For O=C(Cc1ccc(F)cc1)Nc1nc(-c2ccc(F)c(F)c2)cs1 the results were ELG1 DNA repair inactive, Nrf2 activator inactive, BRCA1 expr up inactive and IL2 activator inactive.
For Oc1ccccc1C=NCCN1CCN(CCN=Cc2ccccc2O)C1c1ccccc1O (stereo unspecified) the results were Nrf2 activator inactive, BRCA1 expr up inactive and IL2 activator inactive.
For COc1ccc(-c2nnc(N(C)C(=O)c3ccco3)s2)cc1OC the results were ELG1 DNA repair inconclusive, Nrf2 activator inactive, BRCA1 expr up inactive and IL2 activator inactive.
`COc1ccc(CN2CCN(C(=O)CCC(=O)Nc3nnc(C4CCCCC4)s3)CC2)cc1F` gave ELG1 DNA repair 5.8µM, Nrf2 activator inactive, BRCA1 expr up inactive and IL2 activator inactive.
`CCc1ccc2oc(-c3ccc(C)c(NC(=O)Cc4ccccc4)c3)nc2c1` gave Nrf2 activator inactive.
Screening C(=NNc1ccc2ccccc2n1)c1ccccn1 returned Nrf2 activator inactive, BRCA1 expr up inactive and IL2 activator inactive.
Screening CCOC(=O)N1CCC(NC(=O)c2cc3c(-c4ccc(OC)c(OC)c4)nn(C)c3s2)CC1 returned ELG1 DNA repair 7.31µM, Nrf2 activator inactive, BRCA1 expr up inactive and IL2 activator inactive.
`Cc1cc(C)n(Cc2ccccc2)c(=O)c1S(=O)(=O)c1ccccc1` gave ELG1 DNA repair inactive, Nrf2 activator inactive, BRCA1 expr up inactive and IL2 activator inactive.
